# Laboratory results reported in the supplement of paper PMC10477191.
# ± gives the standard deviation of the averaged measurements.
# Tested on: Drosophila virilis antennal basiconic sensillum AB5
# Assay: odor-evoked OSN spike response (post minus pre-stimulus); higher = stronger neuronal excitation
# Details: odor dilution: 10^-4
# Experimental: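 Single sensillum recordings from antennal basiconic sensilla of D. virilis. A 500 ms pulse of odorant (10^-4 in mineral oil or DMSO) was delivered; the response is the change in spike frequency between the 1 s pre- and post-stimulus windows (spikes/s).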
row,Structure (SMILES),odor-evoked OSN spike response [spikes/s]
1,CC(=O)OC/C=C(\C)CCC=C(C)C [geranyl acetate],81 ± 11
2,COC(=O)c1ccccc1 [methyl benzoate],49.2 ± 8.7
3,"COc1cccc(OC)c1O [Phenol, 2,6-dimethoxy- (powder)]",54 ± 20
4,CCCCCOC(C)=O [pentyl acetate],65.7 ± 11
5,CC(=O)c1ccccc1 [Acetophenone],65.7 ± 8.1
